Laboratory results: PubChem BioAssay AID1259341 (Broad Institute, 2017)
Calls of active or inactive are those of the source.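 Rule for the calls: active = activity change under -35% in any replicate well, with more than 20 beads read in that well; inactive = the rest.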

Target: Caspase recruitment domain-containing protein 9 (Homo sapiens) + E3 ubiquitin-protein ligase TRIM62 (Homo sapiens) (UniProt Q9H257+Q9BVG3)
Experiment: CARD9/TRIM62 protein interaction inhibitors – cell lysate, HEK293FT lysates, Luminex bead ELISA, primary screen (AID 1259341);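 note: PE anti-Flag signal of Flag-CARD9 captured by myc-TRIM62 beads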
Settings: PE fluorescence, active compounds read low, concentration not given here

Chain of Caspase recruitment domain-containing protein 9 (Homo sapiens) + E3 ubiquitin-protein ligase TRIM62 (Homo sapiens) (Q9BVG3 whole entry, looked up, the tested form may be a part): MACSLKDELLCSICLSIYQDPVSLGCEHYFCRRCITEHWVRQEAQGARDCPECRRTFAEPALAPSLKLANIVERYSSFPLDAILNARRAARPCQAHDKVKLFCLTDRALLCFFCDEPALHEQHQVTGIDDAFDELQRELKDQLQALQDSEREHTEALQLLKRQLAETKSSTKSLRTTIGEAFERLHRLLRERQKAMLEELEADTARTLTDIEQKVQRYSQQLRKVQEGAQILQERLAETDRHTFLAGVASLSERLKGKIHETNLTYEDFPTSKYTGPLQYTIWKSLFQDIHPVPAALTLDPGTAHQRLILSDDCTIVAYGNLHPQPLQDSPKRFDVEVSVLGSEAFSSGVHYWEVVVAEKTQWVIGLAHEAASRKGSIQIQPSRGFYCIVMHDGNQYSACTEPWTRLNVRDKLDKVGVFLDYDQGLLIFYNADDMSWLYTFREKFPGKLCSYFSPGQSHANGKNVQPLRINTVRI
Chain of Caspase recruitment domain-containing protein 9 (Homo sapiens) + E3 ubiquitin-protein ligase TRIM62 (Homo sapiens) (Q9H257 whole entry, looked up, the tested form may be a part): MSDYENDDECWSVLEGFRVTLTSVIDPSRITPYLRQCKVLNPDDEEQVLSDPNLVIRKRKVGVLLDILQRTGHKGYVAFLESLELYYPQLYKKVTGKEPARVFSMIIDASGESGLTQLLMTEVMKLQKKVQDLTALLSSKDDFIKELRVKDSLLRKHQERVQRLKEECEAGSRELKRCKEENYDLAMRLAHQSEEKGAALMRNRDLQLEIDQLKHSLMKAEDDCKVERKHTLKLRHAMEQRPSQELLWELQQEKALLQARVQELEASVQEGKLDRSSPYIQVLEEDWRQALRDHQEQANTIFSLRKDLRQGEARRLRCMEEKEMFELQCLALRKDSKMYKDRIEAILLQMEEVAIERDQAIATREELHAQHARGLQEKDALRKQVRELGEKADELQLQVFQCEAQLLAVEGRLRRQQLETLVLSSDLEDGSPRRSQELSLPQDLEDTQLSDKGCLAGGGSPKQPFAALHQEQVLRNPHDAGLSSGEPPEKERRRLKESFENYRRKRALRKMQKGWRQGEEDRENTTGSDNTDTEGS

| Compound | activity change, negative = inhibition |
| --- | --- |
| Cc1ccc(S(=O)(=O)Cc2ccc(C(=O)N3CCC4(CC3)OCCO4)o2)cc1 | 1.47% (inactive) |
| Nc1c2c(nc3ccccc13)CCN(Cc1ccccc1)C2 | -1.61% (inactive) |
| O=C(Nc1ccon1)c1cc2cccnc2n(Cc2ccccc2)c1=O | 4.61% (inactive) |
| Nc1c(C(=O)NCc2ccco2)c2nc3ccccc3nc2n1CCN1CCOCC1 | -14.4% (inactive) |
| O=C(NC1(C(F)(F)F)Oc2ccc(Cl)cc2O1)N1CCC2(CC1)OCCO2 (configuration not stated) | -0.512% (inactive) |
| CCCCCn1c(NC(=O)c2ccco2)c(C(=O)OCC)c2nc3ccccc3nc21 | -11.3% (inactive) |
| O=C(NCCc1ccccc1)c1cc2cccnc2n(Cc2ccccc2)c1=O | -0.118% (inactive) |
